Article PMC7862700, “An all-to-all approach to the identification of sequence-specific readers for epigenetic DNA modifications on cytosine”

What was measured:
Assay in all cases: DAPPL (digital affinity profiling via proximity ligation, sequencing); 10 mM Tris-HCl pH 7.5, 50 mM NaCl, 1 mM DTT, 4% glycerol, room temperature, 30 min; GST-TFs on glutathione beads, 16-mer random dsDNA library, 0.1% formaldehyde crosslink after washing; high values mean tight binding
Conditions in all cases: protein: recombinant; tags: N-terminal GST; dsDNA, one strand shown
FLI1 = target: T1, FLI1 (Homo sapiens, UniProt Q01543 1-452)
T1 sequence: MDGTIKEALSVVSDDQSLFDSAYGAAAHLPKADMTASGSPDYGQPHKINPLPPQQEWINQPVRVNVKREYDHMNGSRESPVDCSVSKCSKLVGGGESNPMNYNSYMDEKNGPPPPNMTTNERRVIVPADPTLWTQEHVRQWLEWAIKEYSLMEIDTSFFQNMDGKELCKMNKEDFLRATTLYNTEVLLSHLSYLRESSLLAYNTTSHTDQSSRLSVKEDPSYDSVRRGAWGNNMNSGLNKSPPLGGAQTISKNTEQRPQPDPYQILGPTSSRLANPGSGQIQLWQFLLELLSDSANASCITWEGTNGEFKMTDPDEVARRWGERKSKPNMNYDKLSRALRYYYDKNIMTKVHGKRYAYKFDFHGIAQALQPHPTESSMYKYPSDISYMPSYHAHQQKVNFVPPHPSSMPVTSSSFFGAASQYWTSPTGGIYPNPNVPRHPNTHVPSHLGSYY
Method in brief: (§1)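 Binding signal is defined as a hexamer's read frequency for one factor over its frequency for the tag-only sample. To obtain reads, GST-fused human transcription factors were expressed in yeast, captured on glutathione beads, barcoded with DNA and pooled with that sample. Pools met 200 nmole of a 16-mer random double-stranded DNA library in Tris/NaCl/DTT/glycerol buffer for 30 min at room temperature before washing, 0.1% formaldehyde crosslinking, proximity ligation (BsaI/T4 ligase, 1 h, 37 °C), PCR and Illumina NextSeq500 sequencing.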

ELK1 = target: T2, ELK1 (Homo sapiens, UniProt P19419 1-428)
T2 sequence: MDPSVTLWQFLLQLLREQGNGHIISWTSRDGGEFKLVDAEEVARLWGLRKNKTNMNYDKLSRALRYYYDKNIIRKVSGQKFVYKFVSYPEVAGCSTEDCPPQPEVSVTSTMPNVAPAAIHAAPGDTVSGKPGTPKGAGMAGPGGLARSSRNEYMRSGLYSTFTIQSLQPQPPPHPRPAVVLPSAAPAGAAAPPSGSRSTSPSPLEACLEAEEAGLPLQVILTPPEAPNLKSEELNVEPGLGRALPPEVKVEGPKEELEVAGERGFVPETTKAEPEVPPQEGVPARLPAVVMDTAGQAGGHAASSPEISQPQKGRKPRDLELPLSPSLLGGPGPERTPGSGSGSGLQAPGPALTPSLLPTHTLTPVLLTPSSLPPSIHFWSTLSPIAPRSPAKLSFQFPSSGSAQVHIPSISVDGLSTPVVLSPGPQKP
Method in brief: as §1

GABPA = target: T3, GABPA (Homo sapiens, UniProt Q06546 1-454)
T3 sequence: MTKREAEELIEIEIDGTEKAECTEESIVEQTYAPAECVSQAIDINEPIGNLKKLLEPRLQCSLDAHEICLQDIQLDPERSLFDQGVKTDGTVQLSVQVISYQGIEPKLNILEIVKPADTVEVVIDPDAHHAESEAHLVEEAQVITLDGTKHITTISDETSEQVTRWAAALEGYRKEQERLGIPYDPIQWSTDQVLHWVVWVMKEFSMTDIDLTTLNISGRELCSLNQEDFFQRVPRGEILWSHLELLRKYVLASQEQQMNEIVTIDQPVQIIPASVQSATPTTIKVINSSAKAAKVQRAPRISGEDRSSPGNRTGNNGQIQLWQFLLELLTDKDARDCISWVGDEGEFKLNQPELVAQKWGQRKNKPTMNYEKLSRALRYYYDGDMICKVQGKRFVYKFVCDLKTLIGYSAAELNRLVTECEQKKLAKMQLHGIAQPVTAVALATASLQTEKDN
Method in brief: as §1

ERG = target: T4, ERG (Homo sapiens, UniProt P11308 1-479)
T4 sequence: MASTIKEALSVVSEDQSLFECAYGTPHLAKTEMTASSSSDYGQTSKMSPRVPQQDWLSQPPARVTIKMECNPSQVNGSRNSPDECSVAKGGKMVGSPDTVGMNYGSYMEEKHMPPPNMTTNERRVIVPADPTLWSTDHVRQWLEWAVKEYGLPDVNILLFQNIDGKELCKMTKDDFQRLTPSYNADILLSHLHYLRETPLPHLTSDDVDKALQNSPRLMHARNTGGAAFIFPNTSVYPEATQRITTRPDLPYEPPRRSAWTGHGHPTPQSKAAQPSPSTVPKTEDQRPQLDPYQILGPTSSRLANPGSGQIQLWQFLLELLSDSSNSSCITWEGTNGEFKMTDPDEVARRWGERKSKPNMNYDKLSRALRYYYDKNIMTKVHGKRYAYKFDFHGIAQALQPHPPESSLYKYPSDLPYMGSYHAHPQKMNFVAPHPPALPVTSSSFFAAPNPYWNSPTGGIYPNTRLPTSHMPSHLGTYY
Method in brief: as §1

ELF1 = ELF1 (Homo sapiens, UniProt P32519 1-619)
Sequence of ELF1 (P32519 whole entry): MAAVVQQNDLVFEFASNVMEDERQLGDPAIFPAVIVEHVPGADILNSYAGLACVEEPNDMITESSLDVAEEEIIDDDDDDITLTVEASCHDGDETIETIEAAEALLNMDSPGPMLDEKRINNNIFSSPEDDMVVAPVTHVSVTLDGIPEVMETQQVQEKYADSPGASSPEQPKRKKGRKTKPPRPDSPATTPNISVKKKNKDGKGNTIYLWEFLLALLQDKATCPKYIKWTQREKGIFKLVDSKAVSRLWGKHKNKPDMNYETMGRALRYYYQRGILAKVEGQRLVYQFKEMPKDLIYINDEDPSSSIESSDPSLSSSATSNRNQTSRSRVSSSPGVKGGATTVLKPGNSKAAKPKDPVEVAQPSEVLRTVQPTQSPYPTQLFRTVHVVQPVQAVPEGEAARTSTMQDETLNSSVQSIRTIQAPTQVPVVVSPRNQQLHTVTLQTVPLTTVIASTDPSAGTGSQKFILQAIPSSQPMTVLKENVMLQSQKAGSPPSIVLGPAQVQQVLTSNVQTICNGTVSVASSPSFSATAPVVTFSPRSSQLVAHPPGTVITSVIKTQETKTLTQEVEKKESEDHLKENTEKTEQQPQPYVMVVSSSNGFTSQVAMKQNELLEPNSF
Method in brief: as §1

EHF = target: T5, EHF (Homo sapiens, UniProt Q9NZC4 1-300)
T5 sequence: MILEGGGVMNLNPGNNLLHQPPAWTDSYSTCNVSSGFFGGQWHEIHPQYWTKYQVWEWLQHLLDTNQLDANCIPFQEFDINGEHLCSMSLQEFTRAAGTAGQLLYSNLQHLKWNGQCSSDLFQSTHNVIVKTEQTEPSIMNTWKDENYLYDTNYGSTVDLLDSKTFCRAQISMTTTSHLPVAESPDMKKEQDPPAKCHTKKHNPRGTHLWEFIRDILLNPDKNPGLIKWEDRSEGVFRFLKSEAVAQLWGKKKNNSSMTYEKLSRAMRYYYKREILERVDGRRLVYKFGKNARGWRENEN
Method in brief: as §1

SPI1 = SPI1 (Homo sapiens, UniProt P17947 1-270)
Method in brief: as §1

SPIB = SPIB (Homo sapiens, UniProt Q01892 1-262)
Sequence of SPIB (Q01892 whole entry): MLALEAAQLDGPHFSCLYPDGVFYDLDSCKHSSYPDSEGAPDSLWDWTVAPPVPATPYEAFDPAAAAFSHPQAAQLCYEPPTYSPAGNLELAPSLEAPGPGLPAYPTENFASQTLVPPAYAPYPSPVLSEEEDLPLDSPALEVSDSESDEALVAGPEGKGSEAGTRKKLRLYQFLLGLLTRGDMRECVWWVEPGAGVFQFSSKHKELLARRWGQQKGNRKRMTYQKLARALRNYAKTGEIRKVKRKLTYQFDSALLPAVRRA
Method in brief: as §1

ELK3 = target: T6, ELK3 (Homo sapiens, UniProt P41970 1-407)
T6 sequence: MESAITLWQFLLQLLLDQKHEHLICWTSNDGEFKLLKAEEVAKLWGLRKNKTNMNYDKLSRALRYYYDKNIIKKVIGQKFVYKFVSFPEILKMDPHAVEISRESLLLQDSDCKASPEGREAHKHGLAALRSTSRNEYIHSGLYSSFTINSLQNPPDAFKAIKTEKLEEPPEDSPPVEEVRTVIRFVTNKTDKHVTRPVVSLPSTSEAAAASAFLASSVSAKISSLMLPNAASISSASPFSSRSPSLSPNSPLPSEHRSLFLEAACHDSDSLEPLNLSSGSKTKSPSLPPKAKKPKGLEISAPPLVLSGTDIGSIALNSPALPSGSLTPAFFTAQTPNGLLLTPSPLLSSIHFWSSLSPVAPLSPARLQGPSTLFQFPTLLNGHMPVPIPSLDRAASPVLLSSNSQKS
Method in brief: as §1

| Sequence | binding signal (FLI1) | binding signal (ELK1) | binding signal (GABPA) | binding signal (ERG) | binding signal (ELF1) | binding signal (EHF) | binding signal (SPI1) | binding signal (SPIB) | binding signal (ELK3) |
| --- | --- | --- | --- | --- | --- | --- | --- | --- | --- |
| TTGAAC | 1.13 fold enrichment (6-mer frequency, TF over GST control) | 1.1 fold enrichment (6-mer frequency, TF over GST control) | 1.08 fold enrichment (6-mer frequency, TF over GST control) | 1.01 fold enrichment (6-mer frequency, TF over GST control) | 1.15 fold enrichment (6-mer frequency, TF over GST control) | 1.11 fold enrichment (6-mer frequency, TF over GST control) | 1.04 fold enrichment (6-mer frequency, TF over GST control) | 1.12 fold enrichment (6-mer frequency, TF over GST control) | 1.12 fold enrichment (6-mer frequency, TF over GST control) |
| AAGAAT | 1.13 fold enrichment (6-mer frequency, TF over GST control) | 1.17 fold enrichment (6-mer frequency, TF over GST control) | 1.13 fold enrichment (6-mer frequency, TF over GST control) | 1.15 fold enrichment (6-mer frequency, TF over GST control) | 1.11 fold enrichment (6-mer frequency, TF over GST control) | 1.14 fold enrichment (6-mer frequency, TF over GST control) | 1.18 fold enrichment (6-mer frequency, TF over GST control) | 1.14 fold enrichment (6-mer frequency, TF over GST control) | 1.1 fold enrichment (6-mer frequency, TF over GST control) |
| TAAGCC | 1.15 fold enrichment (6-mer frequency, TF over GST control) | 1.12 fold enrichment (6-mer frequency, TF over GST control) | 1.19 fold enrichment (6-mer frequency, TF over GST control) | 1.13 fold enrichment (6-mer frequency, TF over GST control) | 1.16 fold enrichment (6-mer frequency, TF over GST control) | 1.08 fold enrichment (6-mer frequency, TF over GST control) | 1.08 fold enrichment (6-mer frequency, TF over GST control) | 1.19 fold enrichment (6-mer frequency, TF over GST control) | 1.06 fold enrichment (6-mer frequency, TF over GST control) |
| CACCCG | 1.14 fold enrichment (6-mer frequency, TF over GST control) | 1.24 fold enrichment (6-mer frequency, TF over GST control) | 1.18 fold enrichment (6-mer frequency, TF over GST control) | 1.21 fold enrichment (6-mer frequency, TF over GST control) | 1.2 fold enrichment (6-mer frequency, TF over GST control) | 1.2 fold enrichment (6-mer frequency, TF over GST control) | 1.12 fold enrichment (6-mer frequency, TF over GST control) | 1.28 fold enrichment (6-mer frequency, TF over GST control) | 1.17 fold enrichment (6-mer frequency, TF over GST control) |
| ACGCCC | 1.22 fold enrichment (6-mer frequency, TF over GST control) | 1.21 fold enrichment (6-mer frequency, TF over GST control) | 1.25 fold enrichment (6-mer frequency, TF over GST control) | 1.11 fold enrichment (6-mer frequency, TF over GST control) | 1.21 fold enrichment (6-mer frequency, TF over GST control) | 1.18 fold enrichment (6-mer frequency, TF over GST control) | 1.11 fold enrichment (6-mer frequency, TF over GST control) | 1.14 fold enrichment (6-mer frequency, TF over GST control) | 1.11 fold enrichment (6-mer frequency, TF over GST control) |
| ACTCAC | 1.22 fold enrichment (6-mer frequency, TF over GST control) | 1.31 fold enrichment (6-mer frequency, TF over GST control) | 1.27 fold enrichment (6-mer frequency, TF over GST control) | 1.17 fold enrichment (6-mer frequency, TF over GST control) | 1.18 fold enrichment (6-mer frequency, TF over GST control) | 1.24 fold enrichment (6-mer frequency, TF over GST control) | 1.23 fold enrichment (6-mer frequency, TF over GST control) | 1.44 fold enrichment (6-mer frequency, TF over GST control) | 1.35 fold enrichment (6-mer frequency, TF over GST control) |
| CTCACT | 1.61 fold enrichment (6-mer frequency, TF over GST control) | 1.76 fold enrichment (6-mer frequency, TF over GST control) | 1.59 fold enrichment (6-mer frequency, TF over GST control) | 1.57 fold enrichment (6-mer frequency, TF over GST control) | 1.49 fold enrichment (6-mer frequency, TF over GST control) | 1.56 fold enrichment (6-mer frequency, TF over GST control) | 1.68 fold enrichment (6-mer frequency, TF over GST control) | 1.66 fold enrichment (6-mer frequency, TF over GST control) | 1.5 fold enrichment (6-mer frequency, TF over GST control) |
